Among the data in PubChem BioAssay (Tox21) are Potency, PLD induction and max activation values, retold here.

SMILES strings stand for the structures. Inconclusive results are not listed. A number with no mark means an inactive call. Activity calls are given as the source filed them. Unless noted, calls come from the whole dose curve; as a rule, active = well fitted curve in the direction sought with a large enough effect in the repeat runs; inconclusive = weak or mixed curves; inactive = no such curve, though single readings can be large; an effect the other way counts as inactive or inconclusive.

Test [1] in a line: qHTS assay to identify aromatase inhibitors - cell viability counter screen (AID 743084).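 Note: cells stimulated with testosterone during compound exposure; nearly all actives have a fitted effect of over 55% in size.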 Note: potency is the fitted concentration of half-maximal effect. On the technique in general: Quantitative high-throughput screening tests each substance at several concentrations.
Test [2] is described as follows: qHTS assay to identify small molecule that activate the aryl hydrocarbon receptor (AhR) signaling pathway - cell viability counter screen (AID 743086). Note: nearly all actives have a fitted effect of over 45% in size. Note: potency is the fitted concentration of half-maximal effect. The essentials: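 HepG2-AhR-luc (HG2L7.5c1) cells, 4000/well, treated 24 h at 37 C with compound; viability measured as CellTiter-Fluor fluorescence after 30 min in the same wells as the luciferase read.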
A short description of test [3]: qHTS assay to identify small molecule phospholipidosis (PLD) inducers (AID 1259344; active = well fitted curve in the direction sought with a large enough effect; an effect the other way counts as inactive or inconclusive). The essentials: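 HepG2 cells, 900/well, treated with compound plus LipidTOX Red for 24 h at 37 C; amiodarone positive and DMSO negative controls. Fixed with paraformaldehyde/Hoechst, then high-content imaging scored LipidTOX pit count and integrated intensity per well and per cell.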

In test [4] the target is Aryl hydrocarbon receptor (Homo sapiens) (UniProt P35869). Kind of test: qHTS assay to identify small molecule that activate the aryl hydrocarbon receptor (AhR) signaling pathway (AID 743085).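 For activation: HG2L7.5c1 human HepG2 liver cells with stably integrated DRE-driven firefly reporter; series mostly up to about 70 µM.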 Note: nearly all actives have a fitted effect of over 15% in size. Note: potency is the fitted concentration of half-maximal effect. The essentials: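 Luminescence (ONE-Glo) from a dioxin-responsive-element luciferase reporter in HG2L7.5c1 HepG2 cells after 24 hr compound exposure at 37C; viability measured by CellTiter-Fluor fluorescence beforehand.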
Sequence of Aryl hydrocarbon receptor (Homo sapiens) (P35869 whole entry, looked up): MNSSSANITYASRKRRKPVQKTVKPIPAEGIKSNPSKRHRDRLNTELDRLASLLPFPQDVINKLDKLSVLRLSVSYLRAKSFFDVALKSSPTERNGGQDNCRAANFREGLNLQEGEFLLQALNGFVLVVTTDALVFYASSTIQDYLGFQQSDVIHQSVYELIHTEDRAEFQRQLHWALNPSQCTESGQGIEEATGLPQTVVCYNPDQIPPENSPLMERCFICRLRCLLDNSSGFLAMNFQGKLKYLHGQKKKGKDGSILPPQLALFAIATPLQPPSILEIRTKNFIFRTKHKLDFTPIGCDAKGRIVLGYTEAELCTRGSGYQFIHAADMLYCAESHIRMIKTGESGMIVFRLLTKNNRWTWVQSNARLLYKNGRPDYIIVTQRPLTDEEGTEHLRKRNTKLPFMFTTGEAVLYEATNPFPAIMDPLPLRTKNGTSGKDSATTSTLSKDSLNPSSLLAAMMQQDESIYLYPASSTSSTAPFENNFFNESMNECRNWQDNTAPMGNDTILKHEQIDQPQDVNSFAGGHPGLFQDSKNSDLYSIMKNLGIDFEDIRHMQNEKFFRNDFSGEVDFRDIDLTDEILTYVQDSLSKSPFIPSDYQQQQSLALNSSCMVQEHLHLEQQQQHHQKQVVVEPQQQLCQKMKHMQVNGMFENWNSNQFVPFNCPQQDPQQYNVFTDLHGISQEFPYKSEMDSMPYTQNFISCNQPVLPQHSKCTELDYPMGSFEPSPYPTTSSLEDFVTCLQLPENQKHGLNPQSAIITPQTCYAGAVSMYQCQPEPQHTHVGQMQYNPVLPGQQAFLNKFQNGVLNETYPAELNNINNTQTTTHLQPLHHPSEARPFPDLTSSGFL

Test [5] addresses Peroxisome proliferator-activated receptor gamma (Homo sapiens) (UniProt P37231). Kind of test: qHTS assay to identify small molecule agonists of the peroxisome proliferator-activated receptor gamma (PPARg) signaling pathway (AID 743094; active = well fitted activation curve with a large enough effect in the signal ratio in the repeat runs, not every such curve was filed as active; the % refers to the signal ratio). The essentials: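 Following 5 h plating at 37C, PPARg-bla HEK293H cells receive compound or DMSO for 17 h; fluorescence intensity is recorded after LiveBLAzer B/G loading for 1 h at room temperature.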

In test [6] the target is Nuclear receptor subfamily 1 group I member 2 (Rattus norvegicus) (UniProt Q9R1A7). The test is described as follows: Rat pregnane X receptor (rPXR) activation by small molecules, qHTS assay (AID 1346983). Note: nearly all actives have a fitted effect of over 20% in size. The following applies: rPXR luciferase reporter cells, One-Glo luminescence, 24 h; max activation: active compounds read high. The essentials: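 Cell-based rPXR activation assay: rPXR cells, 2,000 per well, rested 5hr at 37 C, then exposed to compounds in DMSO for 24 hr at 37 C. Luciferase activity read by One-Glo luminescence after 30 min at room temperature.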
Sequence of Nuclear receptor subfamily 1 group I member 2 (Rattus norvegicus) (Q9R1A7 whole entry, looked up): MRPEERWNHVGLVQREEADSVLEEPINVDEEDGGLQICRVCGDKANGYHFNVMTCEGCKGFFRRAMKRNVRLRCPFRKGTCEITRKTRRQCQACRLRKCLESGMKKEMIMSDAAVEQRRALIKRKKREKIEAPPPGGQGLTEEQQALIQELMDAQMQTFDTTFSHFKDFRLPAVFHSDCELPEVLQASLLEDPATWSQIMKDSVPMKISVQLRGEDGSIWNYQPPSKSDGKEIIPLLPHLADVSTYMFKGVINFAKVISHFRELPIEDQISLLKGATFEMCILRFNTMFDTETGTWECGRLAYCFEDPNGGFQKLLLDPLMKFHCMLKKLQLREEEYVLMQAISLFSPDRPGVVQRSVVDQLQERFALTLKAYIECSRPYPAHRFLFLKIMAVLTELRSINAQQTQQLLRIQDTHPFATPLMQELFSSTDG

Test [7] concerns the target Nuclear receptor subfamily 1 group I member 2 (Homo sapiens) (UniProt O75469). Kind of test: CYP3A4 induction through human pregnane X receptor (PXR) by small molecules, qHTS assay (AID 1346984). Note: nearly all actives have a fitted effect of over 40% in size. Put shortly: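 qHTS, concentration-response format: HepG2 DPX-2 line, PXR/CYP3A4-luc. Exposure 24 h, 37C. Substrate Luciferin-IPA 3uM final, 3 h. Detection One-Glo, 30 min RT.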

Test [8] has the same target. The test is described as follows: Human pregnane X receptor (PXR) activation by small molecules, qHTS assay (AID 1346985). Note: nearly all actives have a fitted effect of over 40% in size. Put shortly: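 DPX-2 cells (HepG2 co-transfected with a PXR response element and a CYP3A4-promoter luciferase construct) were seeded at 2,000 per well, rested 5 hr at 37C, then exposed to DMSO-dissolved compounds for 24 hr. Activation was read as luciferase luminescence.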
% is set by controls: 0 for no effect and ±100 for the full control effect.

Sequence of Peroxisome proliferator-activated receptor gamma (Homo sapiens) (P37231 whole entry, looked up): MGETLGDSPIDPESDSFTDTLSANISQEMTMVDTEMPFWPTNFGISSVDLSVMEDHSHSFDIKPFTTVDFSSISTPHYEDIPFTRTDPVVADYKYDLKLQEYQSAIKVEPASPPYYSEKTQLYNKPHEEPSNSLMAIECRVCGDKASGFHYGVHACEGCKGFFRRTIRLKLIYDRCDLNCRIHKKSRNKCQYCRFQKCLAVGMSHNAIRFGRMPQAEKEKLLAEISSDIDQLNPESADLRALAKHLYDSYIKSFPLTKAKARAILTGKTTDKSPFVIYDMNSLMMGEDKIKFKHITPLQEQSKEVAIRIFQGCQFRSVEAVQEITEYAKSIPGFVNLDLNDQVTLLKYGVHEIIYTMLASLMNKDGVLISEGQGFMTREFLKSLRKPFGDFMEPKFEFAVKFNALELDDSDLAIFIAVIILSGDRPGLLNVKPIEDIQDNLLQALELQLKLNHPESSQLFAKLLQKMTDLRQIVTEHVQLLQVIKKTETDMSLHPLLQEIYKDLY

Turning to `CCN(CC)c1ccc(N=Nc2ccc(S(=O)(=O)N(C)C)cc2)c(S(=O)(=O)NCC[n+]2ccccc2)c1`, the Potency result in test [1], in test [2] and in test [3] was “inactive” in each case.

For `NC[C@@H]1O[C@H](O[C@H]2[C@@H](O)[C@H](O[C@@H]3[C@@H](O)[C@H](N)C[C@H](N)[C@H]3O[C@H]3O[C@H](CN)[C@@H](O)[C@H](O)[C@H]3N)O[C@@H]2CO)[C@H](N)[C@@H](O)[C@@H]1O`, the Potency entry in test [1], in test [4], in test [5] and in test [3] was “inactive” each time.

Take `CCC(=O)O[C@H]1CC[C@H]2[C@@H]3CCc4cc(O)ccc4[C@H]3CC[C@]12C`: the Potency result in test [1], in test [2], in test [5] and in test [3] was “inactive” in each case.

For `CC1(C)S[C@@H]2[C@H](NC(=O)C(C(=O)Oc3ccc4c(c3)CCC4)c3ccccc3)C(=O)N2[C@H]1C(=O)O` (stereo partly specified), the Potency entry in test [1], in test [2], in test [5] and in test [3] was “inactive” throughout.

Take `COc1cc([C@@H]2c3cc4c(cc3C(O[C@@H]3O[C@@H]5CO[C@@H](C)O[C@H]5[C@H](O)[C@H]3O)C3COC(=O)[C@@H]32)OCO4)cc(OC)c1OP(=O)(O)O` (stereo partly specified): the Potency entry in test [1], in test [2] and in test [5] was “inactive” each time. Besides, the PLD induction in test [3] was 0.0559% [at 1.53 µM].

With `CCOC(=O)Cc1cccc(-c2cc(CCCCCCc3ccc(O[C@H]4O[C@H](COC(C)=O)[C@@H](OC(C)=O)[C@H](OC(C)=O)[C@@H]4OC(C)=O)c(-c4cccc(CC(=O)OCC)c4)c3)ccc2O[C@H]2O[C@H](COC(C)=O)[C@@H](OC(C)=O)[C@H](OC(C)=O)[C@@H]2OC(C)=O)c1`, the Potency entry in test [1], in test [4], in test [5] and in test [3] was “inactive” in each case.

With `O=C(O)c1cc2ccccc2c(Cc2c(O)c(C(=O)O)cc3ccccc23)c1O`, the Potency result in test [1], in test [2], in test [5] and in test [3] was “inactive” throughout.

Turning to `CC(=O)OCC(=O)[C@@]1(O)[C@H](C)C[C@H]2[C@@H]3C[C@H](F)C4=CC(=O)C=C[C@]4(C)[C@H]3[C@@H](O)C[C@@]21C`, the Potency entry in test [1], in test [2], in test [5] and in test [3] was “inactive” each time.

Take `OC(CN1CCCCC1)c1cc(-c2ccccc2)on1` (stereo unspecified): the Potency result in test [1], in test [2], in test [5] and in test [3] was “inactive” each time.

In the case of `N[C@H](CCC(=O)O)C(=O)O`, the Potency result in test [1], in test [4] and in test [5] was “inactive” each time. For the same compound, the PLD induction in test [3] is 0.563% [at 7.66 µM].

For the compound `COc1cc2[nH]c(C)c(CCN3CCN(c4ccccc4)CC3)c2cc1OC`, the Potency result in test [4], in test [5] and in test [3] was “inactive” throughout.

In the case of `CC[C@H]1OC(=O)[C@H](C)[C@@H](O[C@H]2C[C@@](C)(OC)[C@@H](O)[C@H](C)O2)[C@H](C)[C@@H](O[C@@H]2O[C@H](C)C[C@H](N(C)C)[C@H]2O)[C@](C)(O)C[C@@H](C)[C@@H]2N[C@@H](COCCOC)O[C@@H]([C@H]2C)[C@]1(C)O`, the Potency entry in test [1], in test [2], in test [5] and in test [3] was “inactive” throughout.

`CC1=C(C(=O)OCCN(Cc2ccccc2)c2ccccc2)C(c2cccc([N+](=O)[O-])c2)C(P2(=O)OCC(C)(C)CO2)=C(C)N1` (stereo unspecified): in test [4], the Potency entry was “inactive”. The PLD induction in test [3] is -1.08% [at 7.66 µM].

For `CCNC(=O)[C@@H]1CCCN1C(=O)[C@H](CCCN=C(N)N)NC(=O)[C@H](CC(C)C)NC(=O)[C@@H](Cc1c[nH]c2ccccc12)NC(=O)[C@H](Cc1ccc(O)cc1)NC(=O)[C@H](CO)NC(=O)[C@H](Cc1c[nH]c2ccccc12)NC(=O)[C@H](Cc1cnc[nH]1)NC(=O)[C@@H]1CCC(=O)N1`, the Potency in test [1] was 29.8 µM (active); in test [2], 7.5 µM (active). Further, the Potency entry in test [4], in test [7] and in test [8] was “inactive” in each case. Moreover, the max activation in test [6] was -27.8%.

Turning to `O=C(Nc1ccc(/C=C/c2ccc(NC(=O)c3cc(S(=O)(=O)O)c4cccnc4c3O)cc2S(=O)(=O)O)c(S(=O)(=O)O)c1)c1cc(S(=O)(=O)O)c2cccnc2c1O`, the Potency result in test [2] and in test [5] was “inactive” each time. The PLD induction in test [3] was -0.0305% [at 7.66 µM].

Take `CN1CC(O)c2cc(N=NC(N)=O)c(O)cc21` (stereo unspecified): the Potency entry in test [5] and in test [3] was “inactive” throughout.

On to `Clc1ccc(COC(Cn2ccnc2)c2ccc(Cl)cc2Cl)c(Cl)c1` (stereo unspecified), for which the Potency result in test [1], in test [5] and in test [3] was “inactive” throughout.

As to `CC(C)(C)NC[C@H](O)COc1ccccc1C1CCCC1`, the Potency entry in test [1], in test [4], in test [2], in test [5], in test [7] and in test [8] was “inactive” in each case. The max activation in test [6] is -2.28%.

In the case of `C[C@]12C=CC(=O)N[C@@H]1CC[C@@H]1[C@@H]2CC[C@]2(C)[C@@H](C(=O)Nc3cc(C(F)(F)F)ccc3C(F)(F)F)CC[C@@H]12`, the Potency result in test [1], in test [4], in test [5], in test [7] and in test [8] was “inactive” in each case. The max activation in test [6] is -1.05%.

Regarding `C[C@@H]1C[C@H]2C3C[C@H](F)C4=CC(=O)C=CC4(C)[C@@]3(F)[C@@H](O)CC2(C)[C@@]1(O)C(=O)COC(=O)C(C)(C)C` (stereo partly specified), the Potency entry in test [1], in test [5] and in test [3] was “inactive” each time.

On to `Cc1c(N)nc(C(CC(N)=O)NCC(N)C(N)=O)nc1C(=O)NC(C(=O)NC(C)C(O)C(C)C(=O)NC(C(=O)NCCc1nc(-c2nc(C(=O)NCCCN[C@@H](C)c3ccccc3)cs2)cs1)C(C)O)C(O[C@@H]1O[C@@H](CO)[C@@H](O)[C@H](O)[C@@H]1O[C@H]1O[C@H](CO)[C@@H](O)[C@H](OC(N)=O)[C@@H]1O)c1cnc[nH]1` (stereo partly specified), for which the Potency result in test [2] is “inactive”. For the same compound, the PLD induction in test [3] is 1.81% [at 7.66 µM].

As to `CCCCCCCCCCCCCCCCCCCCCC(=O)Nc1ccn([C@@H]2O[C@H](CO)[C@@H](O)[C@@H]2O)c(=O)n1`, the Potency entry in test [1], in test [4], in test [2], in test [5], in test [7] and in test [8] was “inactive” in each case. In test [6], the max activation is -4.2%.

Consider `OCCN1CCN(CC/C=C2/c3ccccc3Sc3ccc(Cl)cc32)CC1`, for which the Potency entry in test [1], in test [4], in test [2], in test [5], in test [7] and in test [8] was “inactive” throughout. Also, in test [6], the max activation is -1.76%.

On to `CC1(S(=O)(=O)O)CC(=O)c2ccccc2C1=O` (stereo unspecified), for which the Potency in test [4] is 10.6 µM (active). Moreover, in test [3], the Potency entry is “inactive”.
